The text below walks through data of PubChem BioAssay (Tox21).

The nature of experiment [1]: qHTS RealTime-Glo MT Cell Viability Assay in HepG2 cells - 40 hour (AID 1224870). Note: % is set by controls: 0 for no effect and ±100 for the full control effect; nearly all actives have a fitted effect of over 50% in size. Summed up: (§1)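 HepG2 cells mixed with RealTime-Glo MT reagents (NanoLuc plus cell-permeant prosubstrate) were seeded at 600 cells/well, incubated 5 h at 37 C/5% CO2, then pinned with compounds in DMSO; nonlytic luminescence tracked viability during 40 h treatment.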
(qHTS replaces the single test concentration by a dilution series.)

A short description of experiment [2]: qHTS RealTime-Glo MT Cell Viability Assay in HepG2 cells - 8 hour (AID 1224873). Note: % is set by controls: 0 for no effect and ±100 for the full control effect; nearly all actives have a fitted effect of over 55% in size. In outline: as §1
The nature of experiment [3]: qHTS RealTime-Glo MT Cell Viability Assay in HEK293 cells - 40 hour (AID 1224874). For max response: % is set by controls: 0 for no effect and ±100 for the full control effect. Note: nearly all actives have a fitted effect of over 50% in size. Note: potency is the fitted concentration of half-maximal effect. As to conditions: RealTime-Glo luminescence; max response: hits give low values. In outline:
(§2)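 Measured as luminescence from the same continuously cultured HEK293 wells at successive time points (0, 8, 16, 24, 32, 40 h) after compound addition. Reagent present from seeding; dosing at 5 h; incubation 37 C.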

The nature of experiment [4]: A CellTox Green Cytotoxicity Assay to monitor cytotoxicity in HEK293 cells - 24 hour (AID 1224875). Note: nearly all actives have a fitted effect of over 45% in size. Note: potency is the fitted concentration of half-maximal effect. Summed up:
(§3)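 Homogeneous no-lysis format: HEK293 cell suspension mixed with CellTox Green reagent, seeded, incubated 5 h at 37 C/5% CO2, then dosed by pintool with compound in DMSO.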

Experiment [5] can be described thus: A CellTox Green Cytotoxicity Assay to monitor cytotoxicity in HepG2 cells - 16 hour (AID 1224876). Note: nearly all actives have a fitted effect of over 45% in size. Note: potency is the fitted concentration of half-maximal effect. In outline:
(§4)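 Fluorescent DNA-binding dye, 600 HepG2 cells/well, 5 h preincubation then compound in DMSO; same plates read at 0–40 h, 37 C.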

The nature of experiment [6]: qHTS RealTime-Glo MT Cell Viability Assay in HepG2 cells - 32 hour (AID 1224877). Note: % is set by controls: 0 for no effect and ±100 for the full control effect; nearly all actives have a fitted effect of over 55% in size. In outline:
(§5)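 Viability was tracked continuously by NanoLuc luminescence from prosubstrate reduced by living HepG2 cells, at successive time points over 40 h of compound exposure. Cells with reagent were preincubated 5 h at 37 °C before compound addition.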

Experiment [7] can be described thus: A CellTox Green Cytotoxicity Assay to monitor cytotoxicity in HepG2 cells - 24 hour (AID 1224878). For Cytotoxicity: % is set by controls: 0 for no effect and ±100 for the full control effect. Note: nearly all actives have a fitted effect of over 45% in size. Note: potency is the fitted concentration of half-maximal effect. In outline:
as §4

The nature of experiment [8]: A CellTox Green Cytotoxicity Assay to monitor cytotoxicity in HepG2 cells - 40 hour (AID 1224879). Note: nearly all actives have a fitted effect of over 40% in size. Note: potency is the fitted concentration of half-maximal effect. In outline: as §4
Experiment [9] can be described thus: qHTS RealTime-Glo MT Cell Viability Assay in HEK293 cells - 0 hour (AID 1224880). Note: top concentration of the series differs between compounds; % is set by controls: 0 for no effect and ±100 for the full control effect; nearly all actives have a fitted effect of over 45% in size. Summed up: as §2
Experiment [10] in a line: A CellTox Green Cytotoxicity Assay to monitor cytotoxicity in HEK293 cells - 32 hour (AID 1224881). Note: nearly all actives have a fitted effect of over 40% in size. Note: potency is the fitted concentration of half-maximal effect. Summed up: as §3
Experiment [11] in a line: A CellTox Green Cytotoxicity Assay to monitor cytotoxicity in HepG2 cells - 0 hour (AID 1224882). Note: % is set by controls: 0 for no effect and ±100 for the full control effect; nearly all actives have a fitted effect of over 35% in size. Summed up:
as §4

Experiment [12] in a line: A CellTox Green Cytotoxicity Assay to monitor cytotoxicity in HepG2 cells - 32 hour (AID 1224883). Note: nearly all actives have a fitted effect of over 50% in size. Note: potency is the fitted concentration of half-maximal effect. In outline:
as §4

Experiment [13] can be described thus: A CellTox Green Cytotoxicity Assay to monitor cytotoxicity in HEK293 cells - 8 hour (AID 1224884). Note: % is set by controls: 0 for no effect and ±100 for the full control effect; nearly all actives have a fitted effect of over 35% in size. In outline:
as §3

Experiment [14] can be described thus: qHTS RealTime-Glo MT Cell Viability Assay in HepG2 cells - 16 hour (AID 1224885). Note: % is set by controls: 0 for no effect and ±100 for the full control effect; nearly all actives have a fitted effect of over 50% in size. In outline: as §5
Experiment [15] can be described thus: A CellTox Green Cytotoxicity Assay to monitor cytotoxicity in HEK293 cells - 16 hour (AID 1224888). Note: nearly all actives have a fitted effect of over 35% in size. Note: potency is the fitted concentration of half-maximal effect. In outline: as §3
Experiment [16] can be described thus: qHTS RealTime-Glo MT Cell Viability Assay in HepG2 cells - 0 hour (AID 1224889). Note: nearly all actives have a fitted effect of over 50% in size. Note: potency is the fitted concentration of half-maximal effect. Summed up:
as §5

A short description of experiment [17]: qHTS RealTime-Glo MT Cell Viability Assay in HEK293 cells - 24 hour (AID 1224886). In outline: (§6)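 Viability tracked continuously by luminescence as live cells reduce a prosubstrate for NanoLuc; HEK293 cells preincubated 5 h, compound-treated at 37 C, and read at 0, 8, 16, 24, 32 and 40 h.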
The nature of experiment [18]: qHTS RealTime-Glo MT Cell Viability Assay in HEK293 cells - 8 hour (AID 1224887). Note: nearly all actives have a fitted effect of over 50% in size. Note: potency is the fitted concentration of half-maximal effect. In outline: as §2
Experiment [19] in a line: A CellTox Green Cytotoxicity Assay to monitor cytotoxicity in HEK293 cells - 40 hour (AID 1224871). Note: nearly all actives have a fitted effect of over 45% in size. Note: potency is the fitted concentration of half-maximal effect. Summed up: as §3
Experiment [20] is described as follows: qHTS RealTime-Glo MT Cell Viability Assay in HEK293 cells - 16 hour (AID 1224872). In outline: as §6

A number with no mark means an inactive call. Inconclusive results are not listed. Activity calls are given as the source filed them. Calls come from the whole dose curve; as a rule, active = well fitted curve in the direction sought with a large enough effect in the repeat runs; inconclusive = weak or mixed curves; inactive = no such curve, though single readings can be large; an effect the other way counts as inactive or inconclusive.

Consider `BrCC(Br)C1CCC(Br)C(Br)C1` (configuration not stated), for which the Potency entry in experiment [1], in [2], in [4], in experiment [5], in [6] and in experiment [7] was “inactive” in each case. The Potency entry in experiment [8], in experiment [9], in experiment [10], in experiment [11], in [12] and in experiment [13] was “inactive” each time. Also, the Potency result in experiment [14], in experiment [15] and in [16] was “inactive” each time. Also, the max response in [3] was -20.5%.

On to `CCOP(=O)(OCC)O/C(=C/Cl)c1ccc(Cl)cc1Cl`, for which the Potency entry in experiment [1], in experiment [2], in [4], in experiment [5], in experiment [6] and in experiment [7] was “inactive” throughout. In addition, the Potency result in experiment [8], in experiment [9], in experiment [10], in [11], in [12] and in [13] was “inactive” each time. For the same compound, the Potency entry in experiment [15] is “inactive”. In addition, the figures for the Potency in experiment [3] and in [17] were 19.5 µM (active) and 24.5 µM (active), respectively.

As for `CC1CC(CC2CCC(N)C(C)C2)CCC1N` (configuration not stated), the Potency entry in [1], in experiment [2], in [5], in experiment [7], in experiment [8] and in experiment [9] was “inactive” each time. The Potency entry in experiment [11], in experiment [12], in [13], in [14], in [18] and in [15] was “inactive” throughout. For the same compound, the Potency result in [16] was “inactive”. In addition, the Potency in experiment [3] was 55.8 µM (active); in experiment [4], 62.7 µM (active); in experiment [17] it was 44.4 µM (active).

With `CC(C)N(C(=O)COc1nnc(C(F)(F)F)s1)c1ccc(F)cc1`, the Potency result in [19], in experiment [4], in experiment [5], in experiment [7], in [8] and in experiment [9] was “inactive” in each case. Also, the Potency result in [10], in experiment [11], in [12], in experiment [13], in experiment [15] and in [16] was “inactive” throughout. Moreover, the Potency in [20] and in experiment [18] was 34.7 µM (active) each time.

`O=C1NCN(c2ccccc2)C12CCN(CCCOc1ccc(F)cc1)CC2`: the Potency result in experiment [1], in experiment [2], in [4], in [5], in [9] and in experiment [10] was “inactive” each time. Also, the Potency entry in experiment [11], in [13], in experiment [14], in experiment [18], in [15] and in experiment [16] was “inactive” each time.

Turning to `CC[C@H]1C[C@H]2[C@@H]3CCC4=CC(=O)CC[C@@H]4[C@H]3CC[C@]2(C)[C@H]1O`, the Potency result in experiment [1], in experiment [2], in [4], in [5], in experiment [9] and in [11] was “inactive” in each case. Moreover, the Potency entry in [13], in experiment [14], in experiment [18], in [15] and in experiment [16] was “inactive” in each case. The values for the Potency in [3] and in experiment [8] were 23.9 µM (active) and 21.3 µM (active), respectively.

Regarding `CC(=O)c1cc2c(cc1C)C(C)(C)C(C)CC2(C)C` (configuration not stated), the Potency entry in [1], in experiment [2], in [6], in [9], in [11] and in experiment [14] was “inactive” throughout. For the same compound, the Potency entry in experiment [16] was “inactive”. The max response in [3] is -12.1%. Besides, the Potency in [4] was 19.5 µM (active); in [5] it was 38.9 µM (active); in [7], 38.9 µM (active); in [8] it was 38.9 µM (active); in experiment [10], 19.5 µM (active); in [12] it was 38.9 µM (active). Also, in experiment [15], the Potency was 19.5 µM (active).

Regarding `CC(O)(CS(=O)(=O)c1ccc(F)cc1)C(=O)Nc1ccc(C#N)c(C(F)(F)F)c1` (configuration not stated), the Potency result in [19], in experiment [4], in experiment [5], in experiment [7], in experiment [8] and in experiment [10] was “inactive” throughout. For the same compound, the Potency entry in experiment [11], in experiment [13] and in [15] was “inactive” in each case.

As for `CCCCC(O)(Cn1cncn1)c1ccc(Cl)cc1Cl` (configuration not stated), the Potency is 54.9 µM (active) in experiment [19]; 43.6 µM (active) in experiment [20]; 43.6 µM (active) in [3]; 43.6 µM (active) in [7]; 48.9 µM (active) in experiment [8]; 54.9 µM (active) in experiment [10]. In addition, the Potency in experiment [12] is 48.9 µM (active); in experiment [17], 43.6 µM (active); in experiment [18], 43.6 µM (active); in experiment [16], 24.5 µM (active). Moreover, the Potency entry in [9] and in experiment [11] was “inactive” each time.

As for `CCCCOC(=O)c1ccccc1C(=O)OCc1ccccc1`, the Potency result in experiment [1], in experiment [2], in [4], in experiment [5], in experiment [6] and in experiment [7] was “inactive” in each case. For the same compound, the Potency result in experiment [8], in experiment [9], in experiment [10], in experiment [11], in experiment [12] and in [14] was “inactive” each time. In [15], the Potency entry was “inactive”.

Turning to `O=S1OC[C@@H]2[C@H](CO1)[C@]1(Cl)C(Cl)=C(Cl)[C@@]2(Cl)C1(Cl)Cl` (some centres not stated), the Potency result in experiment [1], in [9], in [11] and in experiment [16] was “inactive” in each case.

For `ClP(Cl)(Cl)(Cl)Cl`, the Potency result in experiment [4], in experiment [5], in experiment [9], in experiment [11], in experiment [18] and in experiment [15] was “inactive” in each case.

With `Clc1cc(C(Cl)(Cl)Cl)cnc1Cl`, the Potency result in experiment [1], in [2], in [5], in [6], in experiment [9] and in [11] was “inactive” in each case. Also, the Potency entry in experiment [13], in [14], in experiment [15] and in [16] was “inactive” in each case. In addition, the Potency in [8] and in experiment [12] was 34.7 µM (active) each time.

Turning to `CC(C)(C)C(O)C(Oc1ccc(Cl)cc1)n1cncn1` (configuration not stated), the Potency result in experiment [1], in experiment [2], in [4], in experiment [6], in experiment [9] and in [10] was “inactive” in each case. Besides, the Potency entry in experiment [11] and in experiment [15] was “inactive” each time. Besides, the Potency in experiment [3] was 11 µM (active); in experiment [7] it was 43.6 µM (active); in [8], 43.6 µM (active); in [12], 43.6 µM (active); in experiment [17] it was 12.3 µM (active).

Consider `CCCC(Cn1cncn1)c1ccc(Cl)cc1Cl` (configuration not stated), for which the Potency entry in experiment [1], in experiment [9], in [11], in [13] and in experiment [15] was “inactive” each time. Further, the Potency in experiment [3] and in experiment [17] was 21.9 µM (active) each time.
